Test results: PubChem BioAssay (NCATS)
Active and inactive are the calls of the source. Calls come from the whole dose curve; as a rule, active = well fitted activation curve with a large enough effect; inconclusive = small, poorly fitted or top-dose-only effect; inactive = flat fitted curve, though single readings scatter.

Experiment: Confirmation and Secondary Assay for Modulators of Hemoglobin Beta Chain Splicing at IVS2 654 locus (AID 910);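 note: HeLa cells stably carrying EGFP split by mutant beta-globin IVS2-654 intron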;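 note: potency of activators that raise GFP signal by restoring correct splicing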; for activation (splicing correction): % of control where 0% means no effect
Details: HeLa EGFP-654 splicing reporter, GFP fluorescence, 48 h; series mostly up to 38.3 µM; activation (splicing correction): at the top concentration
Source text: NIH Chemical Genomics Center [NCGC] NIH Molecular Libraries Screening Centers Network [MLSCN] MLSCN Grant: 1 X01 MH080684-01 PI Name: Dr. Ryszard Kole NCGC Assay Overview: Modulation of Alternative Splicing as Therapy Abnormal splicing is associated with a number of diseases, including cancer and genetic diseases such as cystic fibrosis, muscular dystrophy and beta-thalassemia. Alteration of disease associated splicing patterns provides a promising target for treatment. […] Mutations in the second intron of the b-globin gene at positions 654 or 705 are clinically relevant and cause mis-splicing which results in an out of frame gene product. […] EGFP-654 HeLa Cells as screen system. HeLa cell lines were stably transfected with a construct in which the EGFP (enhanced green fluorescent protein) cDNA was interrupted by the second intron of the beta-globin gene (IVS2-654). The ISV2 intron contains mutations which cause mis-splicing of EGFP and premature termination of EGFP which results in a nonfluorescent protein product. […] Expression of the transgene was driven by the CMV promoter. We concluded that a low molecular weight compound, which restored correct splicing of intron 2 would also generate functional EGFP protein, resulting in a fluorescent signal. Thus, the HeLa cells that express the EGFP-654 construct can be used for high throughput screening of a chemical library.
NCGC Assay Protocol Summary: Confirmatory Screening. Freshly thawed HeLa EGFP-654 cells were seeded in 5 ul of optimem media (Invitrogen) containing 2 % fetal calf serum (Hyclone) and 1x penicillin/streptomycin (Invitrogen) at a concentration of 500 cells per well in 1536-well plates. Cells were incubated overnight at 37C in 5% CO2. The next day, cells were treated with DMSO, 500 nM antisense ISV2 654 PNA control oligo, or library compound and allowed to grow at 37C in 5% CO2 for 2 days. The PNA oligo blocked the mutation site in the intron and allowed proper (wild type) splicing to occur, resulting in full length EGFP expression and also allowed for optimization of the assay parameters. Plates were read in the Acumen Explorer (TTP Labtech) using 488 nm laser excitation and 500-520 nm emission PMT filter in a 1 x 8 uM capture mode. Fluorescnet objects ranging in size from 5 to 250 uM were measured and the total peak GFP intensity for each well was used for data analysis. Keywords: Thalassemia, beta-thalassemia, beta-globin, EGFP, ISV2 654, ISV2 705, SSO, PNA, antisense, splicing, MLSMR, MLSCN, NIH Roadmap, qHTS, NCGC
Potency is the fitted concentration of half-maximal effect.

Activation (splicing correction), inactive:
COCCNc1ccnc(-c2c(C)noc2C)n1 0.997%
COc1ccc(CNc2nc(-c3ccoc3)nc3ccccc23)c(OC)c1 -2.4%
C=CCc1ccc(OC(=O)c2ccccc2)c(OC)c1 -0.246%
CN1CCN(c2ccnc(-c3cccc(NS(C)(=O)=O)c3)n2)CC1 1.33%
CN(Cc1ccco1)c1nc(-c2cccc(C#N)c2)nc2ccccc12 0.374%
COc1ccc2c(c1)OCC(Cc1ccc(OC)c(OC(C)=O)c1)C2=O (stereo not given) -7.43% [at 46.1 µM]
O=c1ccc2cc(O)c(O)cc2o1 11.8% [at 46.1 µM]
O=c1cc(-c2ccc(O)cc2)oc2cc(O[C@H]3OC(CO)C(O)C(O)C3O)cc(O)c12 (stereo not given in full) 5.58% [at 46.1 µM]
CN(C)Cc1ccccc1-c1cncnc1Nc1ccc(F)cc1 -0.267%
FC(F)(F)c1ccccc1-c1cncnc1Nc1ccccc1 1.94%
Cc1cccc(CNc2cc(-c3ccccc3C)ncn2)c1 0.999%
COc1cc(C)c2c(c1C=O)Oc1c(c(C)c(O)c3c1C(O)OC3=O)OC2=O (stereo not given) 2.43%
O=c1c(O)c(-c2ccc(O)c(O)c2)oc2c(OC3OC(CO)C(O)C(O)C3O)c(O)cc(O)c12 (stereo not given) 6.13% [at 46.1 µM]
CN(C)Cc1ccccc1-c1ccc2ncnc(N3CCOCC3)c2c1 -1.33%
COC(=O)CCCOc1ccc(Cl)cc1Cl -1.23%
CN(C)c1ccc(-c2nc(NCc3cccnc3)c3ccccc3n2)cc1 1.86%
CN(Cc1ccco1)c1ccnc(-c2ccoc2)n1 0.413%
CN1CCN(c2nc(-c3cccc(NS(C)(=O)=O)c3)nc3ccccc23)CC1 0.323%
Cc1cccc(CNc2ncnc3ccc(-c4c(C)noc4C)cc23)c1 -2.24%
CCC(=O)OC1CCC2C3CCc4cc(O)ccc4C3CC[C@]12C (stereo not given in full) -5.63% [at 46.1 µM]
CN(Cc1ccco1)c1nc(-c2ccccc2Cl)nc2ccccc12 2.3%
CN(C)C(=O)c1ccc(-c2nc(N(C)Cc3ccco3)c3ccccc3n2)cc1 0.36%
Cc1noc(C)c1-c1ccc2ncnc(N(C)Cc3ccco3)c2c1 -0.874%
COC(=O)c1c(C)c2c(c(C)c1O)OC(=O)c1c(C)c(Cl)c(O)c(Cl)c1O2 -4.91% [at 46.1 µM]
CN(C)C(=O)c1ccc(-c2cncnc2NCc2cccs2)cc1 1.25%
COc1ccccc1CNc1ncncc1-c1ccccc1CN(C)C 1.22%
COc1ccc2[nH]cc(CCNc3ncnc4ccc(-c5ccc(C(=O)N(C)C)cc5)cc34)c2c1 1.58%
COc1ccccc1CNc1ncnc2ccc(-c3cccnc3)cc12 1.73%
CN(C)C(=O)c1ccc(-c2nc(N(C)C)c3ccccc3n2)cc1 1.75%
CN(Cc1ccco1)c1ncnc2ccc(-c3ccc4c(c3)OCO4)cc12 0.233%
CN(C)Cc1ccccc1-c1ccc2ncnc(NC3CC3)c2c1 -0.486%
COc1cccc(-c2nccc(NC3CCNCC3)n2)c1 1.3%
O=C(/C=C/c1ccc(O)c(O)c1)OC(Cc1ccc(O)c(O)c1)C(=O)O (stereo not given) 5.31% [at 46.1 µM]
Cc1cnc(CNc2ncncc2-c2ccccc2CN(C)C)cn1 0.0442%
Cc1ccccc1-c1cc(-n2ccnc2)ncn1 0.595%
COc1cc(C)c(C(=O)Oc2cc(C)c(C(=O)O)c(O)c2C)c(OC)c1C -1.66%
COc1ccc2ccc(=O)oc2c1 7.32% [at 46.1 µM]
Cc1cccc(CNc2ncncc2-c2cccc(NS(C)(=O)=O)c2)c1 0.333%

Potency, inactive:
Nc1ncnc2c1ncn2C1OC(CO)C(O)C1O (stereo not given)

Potency, active:
COC(=O)[C@@H]1C2CC3c4[nH]c5cc(OC)ccc5c4CCN3CC2C[C@H](OC(=O)c2cc(OC)c(OC)c(OC)c2)C1OC (stereo not given in full) 15.8 µM
